Assay [1] deals with Zika virus NS2B-NS3 protease (unlinked complex). The experiment in a line: Primary screen GU Rhodamine qHTS for Zika virus inhibitors: Unlinked NS2B-NS3 protease assay (AID 1347159). Also: % is scaled to controls: 0 for no effect and ±100 for the full control effect; nearly all actives have a fitted effect of over 60% in size. In outline:
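Noncovalent NS2B hydrophilic domain/NS3 protease complex (25 nM final) in 10 mM Tris-HCl pH 8.0, 0.01% Tween 20, preincubated 15 min with compounds (up to 114 microM), then 1.5 microM Rhodamine110 substrate. Fluorescence change over 15 min fitted to 4-parameter Hill.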

Assay [2] deals with Cytochrome P450 2D6 (Homo sapiens) (UniProt P10635). Description: Cytochrome P450 family 2 subfamily D member 6 (CYP2D6) small molecule antagonists: luciferase biochemical (cell-free) qHTS assay (AID 1645840; active = well fitted curve in the direction sought with a large enough effect in the repeat runs; an effect the other way counts as inactive or inconclusive; also: nearly all actives have a fitted effect of over 55% in size; also: potency is read from the fitted curve at half-maximal effect). In outline:
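P450-Glo luminescent screen: recombinant CYP2D6 enzyme–proluciferin substrate mix preincubated with compound 10 min at room temperature, then NADPH regeneration added for 1 h at room temperature. Detection reagent added for 20 min; luciferin light read as relative luminescence units.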
On the technique in general: Quantitative high-throughput screening tests each substance at several concentrations.

Assay [3] has as its target Cytochrome P450 2C9 (Homo sapiens) (UniProt P11712). The experiment in a line: Cytochrome P450 family 2 subfamily C member 9 (CYP2C9) small molecule antagonists: luciferase biochemical (cell-free) qHTS assay (AID 1645842; active = well fitted curve in the direction sought with a large enough effect in the repeat runs; an effect the other way counts as inactive or inconclusive; also: nearly all actives have a fitted effect of over 55% in size; also: potency is read from the fitted curve at half-maximal effect). In outline: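 Luminescence, after 20 min with luciferin detection reagent, reflected CYP2C9 turnover during a 1 h NADPH-driven reaction at 37C. Enzyme-substrate mix contained 0.4% bovine serum albumin and was preincubated with compound 10 min at room temperature.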

Assay [4] is described as follows: Primary qHTS for inhibitors of nuclear receptor binding SET domain protein 2 (NSD2) in an isogenic RCH-ACV NSD2 p.E1099K mutant (9B) (AID 1645876). Also: nearly all actives have a fitted effect of over 70% in size. Also: potency is read from the fitted curve at half-maximal effect.
Assay [5] is described as follows: Primary qHTS for inhibitors of nuclear receptor binding SET domain protein 2 (NSD2) in an RCH-ACV wild type WT cells (2C) (AID 1645877). Also: nearly all actives have a fitted effect of over 70% in size. Also: potency is read from the fitted curve at half-maximal effect.
Assay [6] deals with CRL-7250. The experiment in a line: Cytotoxic Profiling of Annotated Libraries Using Quantitative High-Throughput Screening (AID 1296008). Also: nearly all actives have a fitted effect of over 60% in size. Also: potency is read from the fitted curve at half-maximal effect. As to max response: % is scaled to controls: 0 for no effect and ±100 for the full control effect. The following applies: Five cell lines viability, CellTiter-Glo ATP luminescence, 48-72 h; max response: stronger effect = lower value. The procedure, abridged: (§1)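 Cells exposed to compounds for 48 or 72 hr at 37 degrees Celsius. Viability read as ATP-coupled luminescence with CellTiter-Glo after 10 min at room temperature.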
On the technique in general: ATP-based viability assays read luminescence as a measure of living cells.

The subject of the next assay is KB-3-1. Described as above. The following applies: Five cell lines viability, CellTiter-Glo ATP luminescence, 48-72 h; max response: stronger effect = lower value. In outline: as §1
For another assay, the system named is HeLa. Description: Primary qHTS to identify gynecologic anti-cancer compounds using libraries of approved drugs and bioactive compounds (AID 1345084). Also: nearly all actives have a fitted effect of over 55% in size. Also: potency is read from the fitted curve at half-maximal effect. Conditions: Gynecologic cancer cell panel viability, ATPlite luminescence, 48 h; series mostly up to 57.5 µM. The procedure, abridged: (§2)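 In this quantitative HTS, cell killing is estimated from loss of ATP-dependent luciferase light. Cells see five compound concentrations over a 48 h exposure.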

In the next assay the test system is SKOV3. Described as above. Conditions: Gynecologic cancer cell panel viability, ATPlite luminescence, 48 h; series mostly up to 57.5 µM. The procedure, abridged: as §2
Assay [7] in a line: P-glycoprotein substrates identified in KB-8-5-11 adenocarcinoma cell line, qHTS therapeutic library screen (AID 1346987). Also: nearly all actives have a fitted effect of over 65% in size. Also: potency is read from the fitted curve at half-maximal effect. In outline:
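P-gp-mediated resistance screen: KB-8-5-11 cells treated 72 h with compounds in dose-response. CellTiter-Glo viability.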

Another assay deals with HACAT. Description: qHTS assay to identify novel small-molecules to repurpose for Merkel cell carcinoma treatment (AID 1296009). Also: nearly all actives have a fitted effect of over 60% in size. The following applies: MCC and control cell lines, CellTiter-Glo viability, 72 h; at 44.8 µM (top of the series) unless noted. The procedure, abridged: (§3)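 Cells were incubated with compound for 72 hr at 37 degree celsius before CellTiter-Glo addition. Luminescence was normalized with no-cell wells as full cytotoxicity and DMSO as baseline.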

The subject of assay [8] is CRL-7250. The description is as above. The following applies: MCC and control cell lines, CellTiter-Glo viability, 72 h; series mostly up to 92 µM. In outline: as §3

Records with an inconclusive call do not appear. A number with no mark means an inactive call. Calls of active or inactive are those of the source. Unless noted, calls follow the shape of the dose curve; as a rule, active = well fitted curve in the direction sought with a large enough effect; inconclusive = small, poorly fitted or top-dose-only effect, or another doubt; inactive = no such curve, though single readings can be large; an effect the other way counts as inactive or inconclusive.

Cytochrome P450 2C9 (Homo sapiens), sequence (P11712 whole entry, looked up): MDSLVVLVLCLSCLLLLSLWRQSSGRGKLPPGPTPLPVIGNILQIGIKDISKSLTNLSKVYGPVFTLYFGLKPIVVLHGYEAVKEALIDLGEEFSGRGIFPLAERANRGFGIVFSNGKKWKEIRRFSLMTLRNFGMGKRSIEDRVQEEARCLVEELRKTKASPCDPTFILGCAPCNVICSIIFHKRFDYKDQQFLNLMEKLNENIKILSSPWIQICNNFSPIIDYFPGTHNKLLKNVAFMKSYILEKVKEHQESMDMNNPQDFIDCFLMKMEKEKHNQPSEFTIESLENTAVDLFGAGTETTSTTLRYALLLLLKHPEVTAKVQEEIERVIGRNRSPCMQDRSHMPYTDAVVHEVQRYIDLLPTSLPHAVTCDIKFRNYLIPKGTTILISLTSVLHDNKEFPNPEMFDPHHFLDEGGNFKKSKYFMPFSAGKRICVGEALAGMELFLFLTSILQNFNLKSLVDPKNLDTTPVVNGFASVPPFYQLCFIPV
Cytochrome P450 2D6 (Homo sapiens), sequence (P10635 whole entry, looked up): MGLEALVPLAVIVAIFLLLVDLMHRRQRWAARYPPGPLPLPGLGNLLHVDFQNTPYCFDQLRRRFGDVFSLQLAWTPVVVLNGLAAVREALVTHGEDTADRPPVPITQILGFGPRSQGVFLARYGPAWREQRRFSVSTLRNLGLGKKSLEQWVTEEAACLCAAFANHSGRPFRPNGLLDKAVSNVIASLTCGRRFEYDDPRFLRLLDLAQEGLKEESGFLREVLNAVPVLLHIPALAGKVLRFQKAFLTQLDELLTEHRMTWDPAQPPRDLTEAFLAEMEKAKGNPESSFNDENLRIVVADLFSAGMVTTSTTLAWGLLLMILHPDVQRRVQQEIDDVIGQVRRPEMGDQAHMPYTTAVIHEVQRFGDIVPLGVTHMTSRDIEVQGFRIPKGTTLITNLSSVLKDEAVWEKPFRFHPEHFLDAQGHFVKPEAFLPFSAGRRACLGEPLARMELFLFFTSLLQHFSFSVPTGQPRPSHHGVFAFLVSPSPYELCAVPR

Regarding `CCCCCn1cc(C(=O)c2cccc3ccccc23)c2ccccc21`, the Potency result (in assay [1]; in assay [2]; in assay [4]; in assay [5]; in the assay on HeLa; in the assay with SKOV3) was “inactive” in each case. The values for the Potency (in assay [3]; in the assay on CRL-7250 [6]) were 1.51 µM (active) and 18.4 µM (active), respectively. In addition, in the assay with KB-3-1, the max response was -15.1%.
Regarding `CCOP(=O)(OCC)Oc1ccc2c(C)cc(=O)oc2c1`, the Potency result (in [5]; in the assay with HeLa; with SKOV3) was “inactive” in each case. In addition, the max response was -4.98% in the assay on CRL-7250 [6] and -1.13% in the assay with KB-3-1.
Turning to `CCC1CN2CCC3(C(=O)Nc4cccc(O)c43)C2CC1/C(=C/OC)C(=O)OC` (stereo unspecified), the Potency entry (in [7]; in [1]; in assay [4]; in [5]; in the assay with HeLa; in the assay on SKOV3) was “inactive” in each case. The max response was -15.5% in the assay on CRL-7250 [6] and -16.6% in the assay on KB-3-1. Moreover, the outcome in the assay with HACAT was “inactive [at 17.4 µM]”.
In the case of `C#CC1(O)CCC2C3CCC4=CC(=O)CCC4=C3C=CC21C` (stereo unspecified), the results for the Potency (in assay [7]; in the assay with KB-3-1) were 2.91 µM (active) and 6.51 µM (active), respectively. Also, the max response in the assay with CRL-7250 [6] is -2.47%. The call with HACAT was inactive. Moreover, in the assay on SKOV3, the Potency result is “inactive”.
Consider `C[C@@H]1CCC2[C@@H](C)C(=O)OC3O[C@@]4(C)CCC1[C@]32OO4` (stereo partly specified), for which the Potency result (in [1]; in the assay with HeLa; in the assay with SKOV3) was “inactive” each time. In addition, the max response is -1.83% in the assay with CRL-7250 [6] and -7.11% in the assay with KB-3-1.
`NCCCCCNC1(c2ccccc2)CCCCC1`: the Potency result (in [7]; in assay [1]; in assay [3]; with HeLa; with SKOV3) was “inactive” in each case. Further, in [2], the Potency was 2.13 µM (active). Also, the max response in the assay with CRL-7250 [6] was -4.91%; in the assay with KB-3-1 it was -2.11%. For the same compound, the outcome in the assay with HACAT was inactive.
Turning to `CC[C@@H]1C[C@H]2CC[C@H](O2)[C@H](C)C(=O)O[C@@H](C)C[C@@H]2CC[C@@H](O2)[C@@H](C)C(=O)O[C@H](C)C[C@H]2CC[C@H](O2)[C@H](C)C(=O)O[C@@H](C)C[C@@H]2CC[C@@H](O2)[C@@H](C)C(=O)O1`, the Potency in [7] is 1.22 µM (active); in assay [4], 21.6 nM (active); in [5], 24.2 nM (active); in the assay on CRL-7250 [6] it was 0.432 µM (active); with KB-3-1, 0.0968 µM (active); with HeLa, 562 nM (active). In addition, the Potency in the assay on SKOV3 was 562 nM (active).
With `CN(Cc1cccc(-c2ccncc2)c1)C(=O)Oc1ccc(-c2ccc(C(N)=O)cc2)cc1`, the Potency entry (in assay [7]; in assay [1]; in [3]; with CRL-7250 [8]; in the assay on HeLa; in the assay with SKOV3) was “inactive” each time. The result with CRL-7250 [6] and in the assay with HACAT was inactive.
Turning to `CC12Cc3cn[nH]c3C=C1CCC1C2CCC2(C)C1CCC2(C)O` (stereo unspecified), in the assay with CRL-7250 [6], the compound was classed as inactive. In addition, the Potency result in the assay on CRL-7250 [8], with HeLa and with SKOV3 was “inactive” in each case.

These data come from PubChem BioAssay (NCATS).
